Results taken from PubChem BioAssay.
Unmarked numbers belong to inactive results. Active and inactive are the calls of the source. Cut-off read from the data, not from the text of the source, unless noted: active = inhibition above about 42%; inactive = the rest.

Experiments:
[1] = StAR promoter reporter inhibitors, counter-screen for LRH-1 inverse agonist project, cell-based, luminescence, high throughput (AID 651611; in the data active = inhibition above about 28%); details: StAR promoter luciferase reporter counterscreen, at 3.6 µM, active compounds read high
[2] = target: Nuclear receptor subfamily 5 group A member 2 (Homo sapiens) (UniProt O00482); experiment: LRH-1 (NR5A2) inverse agonists, retest, confirmation, cell-based, luminescence (AID 651613); details: cell-based LRH-1 luciferase reporter, inverse agonism; at 3.6 µM; active compounds read high;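 note: HEK293T cells co-transfected with LRH-1 and StAR promoter luciferase reporter; 0% = vehicle wells and 100% = parental cells lacking receptor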
Chain of Nuclear receptor subfamily 5 group A member 2 (Homo sapiens) (O00482 whole entry, looked up): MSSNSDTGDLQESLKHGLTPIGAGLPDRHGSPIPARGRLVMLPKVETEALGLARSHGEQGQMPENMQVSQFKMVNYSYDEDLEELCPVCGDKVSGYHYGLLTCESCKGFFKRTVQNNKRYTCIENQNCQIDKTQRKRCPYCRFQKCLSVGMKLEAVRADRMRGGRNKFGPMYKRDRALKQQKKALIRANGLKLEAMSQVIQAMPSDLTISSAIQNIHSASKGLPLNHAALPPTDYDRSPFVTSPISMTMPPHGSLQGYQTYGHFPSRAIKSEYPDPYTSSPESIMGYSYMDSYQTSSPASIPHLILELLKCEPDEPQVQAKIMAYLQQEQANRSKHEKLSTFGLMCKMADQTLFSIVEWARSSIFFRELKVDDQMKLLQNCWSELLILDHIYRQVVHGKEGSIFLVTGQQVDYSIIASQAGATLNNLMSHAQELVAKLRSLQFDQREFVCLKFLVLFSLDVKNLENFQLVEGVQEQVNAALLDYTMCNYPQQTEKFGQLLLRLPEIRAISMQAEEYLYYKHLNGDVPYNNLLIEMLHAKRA

[3] = target: Steroidogenic factor 1 (Homo sapiens) (UniProt Q13285); experiment: SF1 (NR5A1) inverse agonists, counter-screen for LRH-1 inverse agonist project, cell-based, luminescence, high throughput (AID 651614; in the data active = inhibition above about 44%;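 note: cells cotransfected with StAR promoter reporter and SF1 expression vector; 0% = vehicle on cells with receptor and 100% = vehicle on cells lacking receptor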); details: cell-based SF1 luciferase reporter, at 3.6 µM, active compounds read high
Chain of Steroidogenic factor 1 (Homo sapiens) (Q13285 whole entry, looked up, the tested form may be a part): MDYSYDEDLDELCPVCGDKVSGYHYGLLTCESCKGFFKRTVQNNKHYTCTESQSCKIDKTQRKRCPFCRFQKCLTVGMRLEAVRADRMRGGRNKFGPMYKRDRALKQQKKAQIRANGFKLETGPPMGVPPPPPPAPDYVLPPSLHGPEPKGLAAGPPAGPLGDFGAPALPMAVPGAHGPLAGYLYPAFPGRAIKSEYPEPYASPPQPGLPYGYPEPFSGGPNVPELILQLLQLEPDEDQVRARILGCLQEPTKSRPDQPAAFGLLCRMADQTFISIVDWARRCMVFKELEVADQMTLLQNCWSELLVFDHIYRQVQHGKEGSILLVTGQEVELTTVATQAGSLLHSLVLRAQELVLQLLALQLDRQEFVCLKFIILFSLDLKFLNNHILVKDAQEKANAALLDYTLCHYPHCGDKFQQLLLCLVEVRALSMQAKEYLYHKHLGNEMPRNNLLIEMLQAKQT

[4] = VP16 transactivation reporter inhibitors, counter-screen for LRH-1 inverse agonist project, cell-based, luminescence, high throughput (AID 651615; in the data active = inhibition above about 33%); details: Gal4-VP16 luciferase reporter cells, at 3.6 µM, active compounds read high

| SMILES | inhibition [1] | inhibition [2] | inhibition [3] | inhibition [4] |
| --- | --- | --- | --- | --- |
| COc1ccc2c(/C=C/c3cc[n+](C)cc3)c[nH]c2c1 | 28.7% (active) | 64.1% (active) | 56.3% (active) | 50.9% (active) |
| COc1ccc(S(=O)(=O)N2CCCN(CC(=O)Nc3ccc(OC)c(Cl)c3)CC2)cc1 | 17.7% | 65.8% (active) | 57.7% (active) | -5.36% |
| Cc1ccc(NC(=O)CSc2nnc(-c3n[nH]c4ccccc34)n2-c2ccccc2)c(C)c1 | 3.14% | 60.5% (active) | 60.3% (active) | 4.59% |
| CC(C)c1ccc(NC(=O)CSc2nc(=O)[nH]c3c2CCCC3)cc1 | 16.1% | 58.5% (active) | 47.3% (active) | -10.5% |
| CCn1c(=O)[nH]c(=O)c2c(N)c(C(=O)c3cc(F)ccc3F)sc21 | 10.4% | 59.5% (active) | 54.2% (active) | 10.3% |
| O=C(CSc1ncnc2c1cnn2-c1ccccc1)Nc1ccc2c(c1)OCO2 | 11% | 55.6% (active) | 48.5% (active) | -7.58% |
| Cc1nc2ccc(NS(=O)(=O)c3ccc4c(c3)OCCO4)cc2s1 | 7.73% | 56.4% (active) | 57.4% (active) | 52.6% (active) |
| Cc1ccc(NC(=O)COC(=O)C(NS(=O)(=O)c2ccc(Cl)cc2)C(C)O)cc1C (stereo not given) | 2.25% | 61.8% (active) | 43.2% (active) | -7.53% |
| CCOc1ccc(NC(=O)COC(=O)CC2CCCCC2)cc1 | 9.8% | 44.4% (active) | 44.8% (active) | -6.37% |
| Cc1cc2oc(=O)cc(-c3ccccc3)c2c(C)c1-c1ccc(N(C)C)cc1 | 0.45% | 52% (active) | 51.3% (active) | 12.6% |
| OC(c1ccc2ccccc2n1)c1c(Cl)cccc1Cl (stereo not given) | 12.8% | 42.7% (active) | 41.4% | 17.8% |
| COCCNc1ccc([N+](=O)[O-])cc1C(=O)NC1CCCc2ccccc21 (stereo not given) | 4.6% | 54.7% (active) | 53.5% (active) | 12.8% |
| COc1ccc(C2(C)NC(=O)N(CC(=O)Nc3ccc(C)cc3Br)C2=O)cc1OC (stereo not given) | 15.7% | 40.8% | 28.4% | 0.45% |
| COC(=O)c1c(NC(=O)c2ccc([N+](=O)[O-])o2)sc2c1CCN(C(C)C)C2 | 28% (active) | 45.3% (active) | 44.1% (active) | 0.53% |
| COc1ccc(CNC(=O)c2sc(=O)n(Cc3ccc(-c4ccccc4)cc3)c2C)cc1OC | 26% | 37.7% | 42.5% | 31.6% (active) |
| CC(=NNC(=S)N1CCN(c2ccccn2)CC1)c1nccs1 | 82.9% (active) | 91.2% (active) | 79.4% (active) | 44.3% (active) |
| COc1cc(NC(=O)CCl)ccc(=O)c1 | 47.9% (active) | 64.7% (active) | 68.2% (active) | -57% |
| Cn1c(SCC(=O)Nc2ccc(N3CCOCC3)cc2)nnc1-c1ccccc1 | 0.41% | 46.2% (active) | 47.5% (active) | -12.2% |
| CCCc1nc(SCC(=O)c2ccc(F)cc2)c2ccccc2n1 | 5.26% | 46.9% (active) | 55.7% (active) | -0.25% |
| O=C(COC(=O)C1CC1)NCCc1ccc(Cl)cc1 | 4.21% | 45.3% (active) | 39.1% | -2.95% |
| COc1ccc(NC(=O)CSc2ccc3c(c2)OCCO3)cc1 | 2.27% | 63.5% (active) | 56.7% (active) | -4.1% |
| CCOC(=O)N1CCN(C(=O)CCl)CC1 | 11% | 56% (active) | 57.9% (active) | -8.13% |
| CCCCNC(=O)CSc1nc2ccc(NC(=O)CSc3nnc(COc4ccccc4C)n3C)cc2s1 | 2.43% | 61.2% (active) | 61.3% (active) | -5.17% |
| O=C1C(Cl)=C(N2CCOCC2)C(=O)N1c1ccc(Br)cc1 | 12.1% | 53.2% (active) | 50.8% (active) | 4.3% |
| COc1ccc(NC(=O)Cn2nnc(C(=O)Nc3ccccc3C)c2N)cc1 | 5.36% | 41.4% (active) | 37.6% | 9.36% |
